Screening data deposited in PubChem by National Center for Advancing Translational Sciences (NCATS).
The list is not random: actives were taken first. Their share in the collection is about 13%.
Shiga toxin inh = Shiga toxin inhibition | inhibition, % at 38.7 µM | AID 2315 | hit rate 9.2% among 290,000 | Vero cells, Shiga toxin protein synthesis inhibition reporter; in the data active means inhibition mostly above about 28%, no sharp cut-off; inactive means mostly below about 43%; further: 0% is about no effect
FMDV antiviral = foot and mouth disease virus antiviral activity. FMDV antiviral cell-based qHTS. Potency, µM (highest dose often 57.9 µM), inactives show at the highest dose activity change, negative = inhibition, most hits filed as inhibitors. hit rate 1.2% among 410,000; calls by dose curve; tested in HEK293T cells; further: read-out not given here; potency means the concentration at half of the fitted maximal effect; on the % scale 0 is the no-effect control and ±100 the full control effect; nearly all actives have a fitted effect of over 45% in size
CHX counter = affects cycloheximide protein synthesis inhibition readout, counter-screen; cell reporter, cycloheximide protein synthesis inhibition counterscreen; max response, %; hit rate 12% among 300,000; AID 2314; in the data active means max response mostly above about 13%, no sharp cut-off; inactive means mostly below about 14%; further: read at 38.3 µM for the half of the compounds with a filed dose; 0% is about no effect
HCV inhibitor = HCV inhibition; Huh7.5.1 HCVcc-Cre infection, luciferase reporter, 44 h; Potency, µM (highest dose often 41.8 µM), for inactives: at the highest dose activity change, negative = inhibition, usual class: inhibitors; hit rate 3.4% among 340,000; AID 651820; active means well fitted inhibition curve with a large enough effect; inconclusive means small, poorly fitted or top-dose-only effect, or another doubt; inactive means no such curve, though single readings can be large or run the other way; further: potency means the concentration at half of the fitted maximal effect; on the % scale 0 is the no-effect control and ±100 the full control effect
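HCVcc-Cre virus at an moi near 0.5 was added right after compound to cells cultured 4 h from seeding (1,000 cells/well). Luciferase activity was determined 44 h later, 15 min after substrate addition at RT.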
LASV entry inh = blocks Lassa virus binding to or entry into cells; Lassa virus pseudotype entry inhibition, cell reporter; Potency, µM (series often up to 37.9 µM), without a hit: top-dose activity change, negative = inhibition, usual class: inhibitors; hit rate 1.2% among 300,000; AID 540256; calls by dose curve; tested in HEK293 cells; further: potency means the concentration at half of the fitted maximal effect; on the % scale 0 is the no-effect control and ±100 the full control effect; nearly all actives have a fitted effect of over 50% in size
Marburg entry inh = Marburg virus entry inhibition; Potency, µM (doses to about 37.8 µM), for the others: top-dose activity change, negative = inhibition, most hits filed as inhibitors; hit rate 1.8% among 300,000; Marburg virus pseudotyped entry inhibition, cell reporter; calls by dose curve; tested in HEK293 cells; further: potency means the concentration at half of the fitted maximal effect; on the % scale 0 is the no-effect control and ±100 the full control effect
Starred values were filed as active, the others as inactive; ? = inconclusive; / = no result given; + = active, no number; ! = not confirmed by another sample; [ ] = another dose, or the depositor's remark.

SMILES	Shiga toxin inh	FMDV antiviral	CHX counter	HCV inhibitor	LASV entry inh	Marburg entry inh
COc1ccc(CNC(=O)COC(=O)c2cccs2)cc1	47*	27%	27*	14%	13%	-13%[46.1 µM]
N/C(=N\OC(=O)Cc1ccc(-c2ccccc2)cc1)c1ccccn1	72*	-4%	36*	-24%	?	4%
COc1cccc(/C=N/Nc2nnc(C)n2N)c1O	19	-5%	17	16%	9%[46.1 µM]	?
Cc1ccc(C)c(N2CCN(C(=O)Nc3cn(CC(C)C)c(=O)c4ccccc34)CC2)c1	/	-1%	/	/	-12%[46.1 µM]	/
CC(C)(C)c1ccc(C(=O)NCC(c2cccs2)S(=O)(=O)c2cccs2)cc1 (centres undefined)	/	0%	/	/	?	/
Cc1nc(NC(=O)c2ccc3c(c2)OCO3)ccc1Br	55*	-10%	46*	-26%	-26%[46.1 µM]	-1%[46.1 µM]
O=C(N/N=C/c1c(O)ccc2ccccc12)Nc1ccccc1	/	32%	/	?	/	/
COc1cccc(N=Nc2ccc(O)c3ncccc23)c1	89*	-4%	13*	6.3µM*	?	?
COC(CNC(=O)c1ccc2nc3ccccc3c(=O)n2c1)OC	4	10%	10	20%	-1%[46.1 µM]	13%[46.1 µM]
COc1ccc(-c2nnc(SCC(=O)c3ccc[nH]3)n2-c2ccccc2)cc1	82*	37%	34*	12%	2%	23%
O=C(c1cc(-c2cccc(Cl)c2)nc2ccccc12)N1CCCC1	-8	-20%	-1	-5%	12%	2%
Cc1ccc(-c2cc(C(=O)N/N=C/c3c(C)nn(C)c3C)c3ccccc3n2)cc1C	49	-5%	19*	35µM*	?	?
COc1ccc(C(=O)Nc2cccnc2Sc2ccc(Cl)cc2)cc1	47*	22%	27*	8%	?	2%
O=C1OC(c2ccccc2)=C/C1=C/N1CCOCC1	63*	/	17*	-13%	8%	13%
Cc1cc(C(=O)CN2C(=O)NC3(CCC(C)CC3)C2=O)c(C)n1C (centres undefined)	3	-5%	-7	0%	-5%	-31%
COc1ccc(/C=C(/CC(=O)NCc2ccc(Cl)cc2)c2nc3ccccc3s2)cc1	19	12%	19*	0%	?	-6%
Cc1cccc(CS(=O)(=O)c2ncc(Cl)c(C(=O)NCc3ccc4c(c3)OCO4)n2)c1	12	32µM*	8	1%	/	/
COc1cc(CNc2ccc3[nH]c(=O)[nH]c3c2)ccc1OCc1c(F)cccc1Cl	7	-23%	2	?	?	-15%
COc1ccc(C=CC(O)CCN2CCC3CCC(C3)C2)cc1 (centres undefined)	/	-8%	/	-10%	-11%[46.1 µM]	?
COc1ccc(C(=O)NOCc2ccccc2)cc1	/	-3%	/	-5%	/	/
CCOc1ccc(-c2cc(C(=O)N3CCN(c4ccc(C)cc4)C(C)C3)c3ccccc3n2)cc1 (centres undefined)	/	28%	/	/	?	/
Fc1ccc2c(Cl)c(-c3nnc(-c4cccs4)o3)sc2c1	78*	50%	35*	14%	-7%	16%
Cc1noc(C(=O)Nc2cccc(O)c2)c1Cl	76*	10%	43*	7%	-1%	13%
O=C(Nc1ncc2c(n1)-c1ccccc1CC2)C1CC1	13	14%	9	?	?	17%[46.1 µM]
CCOC(=O)c1ccc(COC(=O)c2ccc3c(c2)-c2ccccc2C3=O)cc1	-11	-27%	-3	5%	?	25%
SMILES	Shiga toxin inh	FMDV antiviral	CHX counter	HCV inhibitor	LASV entry inh	Marburg entry inh
CCOC(=O)C1CCCN(S(=O)(=O)c2ccc3c(c2)CCCN3C(C)=O)C1 (centres undefined)	/	-22%	/	/	-12%[46.1 µM]	/
Cn1ncc2c(N3CCN(c4cccc(Cl)c4)CC3)ncnc21	/	16µM*	/	/	?	/
N#CC1=C(N)C(C#N)(C#N)[C@H](c2c(F)cccc2F)[C@H]2CC3(CC=C12)OCCO3	-3	?	-2	-7%	-16%	?
FC(F)(F)c1cc(-c2cccs2)nc2cc(-c3ccccc3)nn12	-3	-1%	10	-21%	0%	23%
CCn1c2ccccc2c2cc(NC(=O)COC(=O)Cc3cn4ccsc4n3)ccc21	46	-12%	-3	5.6µM*	-1%	-8%
CCOC(=O)c1c(CNCCN(CC)CC)n(C)c2cc(Br)c(OC)cc12	-13	-26%	-3	?	?	11µM*!
O=C(CN1CCN(S(=O)(=O)c2ccc(F)cc2)CC1)Nc1ccc(Cl)c(C(F)(F)F)c1	-9	28µM*	1	?	11µM*	?
O=C(Nc1cccc2cccnc12)c1ccc(Cl)cc1	45*	21%	37*	-4%	19%[46.1 µM]	2%[46.1 µM]
CCOC(=O)c1c(C)[nH]c(C)c1S(=O)(=O)NCC(=O)Nc1cccc(C(F)(F)F)c1	/	16%	/	/	9%[46.1 µM]	/
O=C(CCCN1C(=O)/C(=C/c2ccccc2Cl)SC1=S)NCCCN1CCOCC1	-9	?	-4	-19%	?	?
Cc1nnc(SCC(=O)Nc2ccc3c(c2)OCO3)s1	6	-23%	-3	18%	-7%[46.1 µM]	?
CCOC(=O)c1c(-c2ccccc2)csc1NC(=O)CSc1nc(N)cc(N)n1	-4	18µM*	-1	13µM*	-2%	?
CCc1ccc2c(CN(C)Cc3ccccc3OC)cc(=O)oc2c1	56	10%	19*	-22%	?	?
CN1CCN(C(=O)CN(C2CCCCC2)S(=O)(=O)c2ccc(Br)cc2)CC1	18	-5%	0	-5%	-26%	-20%
COC(=O)c1ccc(C(=O)N=c2sccn2C)cc1	79*	0%	40*	2%	8%	?
Cc1nnc(NC(=O)c2cc(S(=O)(=O)N3CCCCC3)ccc2Cl)s1	-27	-17%	-2	11µM*	21%	12%
O=C(O)c1cc2c(=O)c3ccccc3oc2nc1C(F)(F)F	-6	3%	-4	7%	10%[46.1 µM]	3%[46.1 µM]
COc1cccc(OC)c1C(=O)Nc1cccc(S(=O)(=O)Nc2ccccc2Cl)c1	/	-2%	/	-2%	/	/
COc1ccc(N2C(=O)c3ccc(C(=O)Nc4ccccc4OC)cc3C2=O)cc1	-8	-24%	-2	1%	/	/
CCOc1ccc(NC(=O)COC(=O)COc2cccc3c2OC(C)(C)C3)cc1	-1	-17%	1	31%	-39%	7%
Cc1nn(-c2ccccc2)c(C)c1/C=N/NC(=O)c1cc(-c2ccc(Br)s2)[nH]n1	-5	-16%	-1	?	6.5µM*	7.3µM*
CS(=O)(=O)c1ccc2nc(NC(=O)CCC(=O)c3cccs3)sc2c1	45	16%	17*	0%	8%	-7%
COC(=O)c1c(C)nc2c(c(SC)nn2-c2ccccc2)c1N	6	-19%	8	11µM*	-9%	?
O=C(c1ccccc1)c1ccc(O)c(O)c1O	/	-17%	/	-6%	/	/
OCCC1CN(Cc2cn[nH]c2C2CCCCC2)CCN1Cc1ccccc1 (centres undefined)	-16	5%	-4	-3%	23%[46.1 µM]	?
CN(Cc1ccccc1)Cc1cc(=O)oc2ccccc12	/	18%	/	/	?	/
